These results are taken from PubChem BioAssay.

Experiment [1] deals with XIP peptide (Xip251-270) binding. Briefly: small-molecule binders of XIP peptide, primary screen, biochemical, small-molecule microarray, fluorescence 635/667 nm, 0.1 µg/mL protein (AID 1182). The note with it: fluorescent protein binding, 635 nm, higher = more signal, called active from +8 up or from −8 down.
For a further experiment, the system named is XIP peptide (Xip251-270). In words: small-molecule binders of XIP peptide, primary screen, biochemical, small-molecule microarray, fluorescence 635/667 nm, 0.5 µg/mL protein (AID 1183). Conditions: small-molecule microarray binding, fluorescence 635 nm; higher = more signal.
Experiment [2] in a line: Plasmodium falciparum growth inhibition, primary screen, strain 3D7, DAPI fluorescence, 100 nL (AID 1184).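 Also: parasites grown inside human red blood cells in medium with human serum.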 The note with it: P. falciparum 3D7 growth, 3 d, higher = more signal.
In experiment [3] the target is Homeobox protein Hox-A13 (Mus musculus) (UniProt Q62424). In words: inhibitors of HoxA13-DNA binding, primary screen, biochemical, fluorescence polarization, labeled oligonucleotide (AID 1185). Conditions: 15 min, higher = more signal, called active from +8 up or from −8 down.
Chain of Homeobox protein Hox-A13 (Mus musculus) (Q62424 whole entry, looked up): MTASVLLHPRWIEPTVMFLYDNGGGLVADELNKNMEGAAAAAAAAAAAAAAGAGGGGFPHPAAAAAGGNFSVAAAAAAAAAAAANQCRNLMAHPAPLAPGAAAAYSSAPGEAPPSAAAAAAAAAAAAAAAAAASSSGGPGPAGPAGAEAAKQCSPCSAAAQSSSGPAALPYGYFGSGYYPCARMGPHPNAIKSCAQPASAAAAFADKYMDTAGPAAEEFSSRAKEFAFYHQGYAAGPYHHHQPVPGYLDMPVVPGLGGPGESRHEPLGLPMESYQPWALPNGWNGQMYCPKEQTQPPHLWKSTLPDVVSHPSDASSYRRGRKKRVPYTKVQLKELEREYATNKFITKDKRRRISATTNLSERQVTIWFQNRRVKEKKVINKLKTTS
A short description of experiment [4]: inhibitors of hydroxyurea-induced Chk1 phosphorylation, primary screen, imaging, HeLa, phospho-Chk1 antibody, percent positive cells (AID 1186). Conditions: hydroxyurea-induced phospho-Chk1 immunofluorescence imaging, higher = more signal.
Experiment [5] can be described thus: inhibitors of hydroxyurea-induced Chk1 phosphorylation, primary screen, imaging, HeLa, phospho-Chk1 nuclear intensity (AID 1187). The note with it: hydroxyurea-induced phospho-Chk1 immunofluorescence imaging, higher = more signal.

The structures appear in SMILES notation. The source made the active and inactive calls. Unless noted, no rule for the calls is given here.

Regarding `O=C1CCCC2OC12C(O)CCc1ccccc1` (centres undefined), the composite z-score in experiment [1] was -0.128 (inactive); in the experiment on XIP peptide (Xip251-270), -0.213. For the same compound, the results for the z-score in experiment [2] and in experiment [3] were 0.307 and -0.663 (inactive), respectively.
Take `CC(CCN1CCCCc2nc(C)c(C)cc21)=NOC(C)CN1CCCCc2nc(C)c(C)cc21` (centres undefined): the composite z-score in experiment [1] is 0.29 (inactive); with XIP peptide (Xip251-270) it was 0.805. The figures for the z-score in experiment [2] and in experiment [3] were -0.883 and -5.75 (inactive), respectively.
Take `Cc1ccc(F)cc1S(=O)(=O)N[C@@H]1CCN(Cc2ccc(CC(C)C)cc2)C1`: the composite z-score in experiment [1] is -0.112 (inactive); in the experiment on XIP peptide (Xip251-270) it was -0.583. In addition, the z-score is -1.66 in experiment [2], -4.52 (inactive) in experiment [3], -0.496 (inactive) in experiment [4] and -0.724 (inactive) in experiment [5].
With `CO[C@@H]1COC(=O)CCC[C@@H](C)[C@H](OC)COC(=O)CCC[C@H]1C`, the composite z-score was -0.201 (inactive) in experiment [1] and 0.201 in the experiment with XIP peptide (Xip251-270). Also, the figures for the z-score in experiment [2] and in experiment [3] were -0.0787 and -1.03 (inactive), respectively.
For the compound `CCOC(=O)NN=C1C[C@@H](O)[C@@H](O)[C@@H]2[C@@H]3C(=O)N(CC)C(=O)[C@@H]3CC[C@@H]12`, the figures for the composite z-score (in experiment [1]; in the experiment with XIP peptide (Xip251-270)) were -0.359 (inactive) and 0.482, respectively. Moreover, the z-score was 0.518 in experiment [2] and 0.443 (inactive) in experiment [3].
With `O=C1[C@H]2[C@H]3[C@H](O)[C@H](O)CC(=NOC[C@@H](O)COCc4ccco4)[C@H]3CC[C@H]2C(=O)N1c1cccc(Oc2ccccc2)c1`, the composite z-score in experiment [1] is 0.283 (inactive); with XIP peptide (Xip251-270), 0.638. Also, the z-score is 0.499 in experiment [2] and 0.338 (inactive) in experiment [3].
For the compound `O=C1[C@H]2[C@H]3[C@H](O)[C@H](O)CC(=NO[C@@H]4O[C@H](CO)[C@@H](O)[C@H](O)[C@H]4O)[C@@H]3CC[C@H]2C(=O)N1c1ccc(F)cc1F`, the composite z-score in experiment [1] is 0.34 (inactive); in the experiment with XIP peptide (Xip251-270), 0.225. Moreover, the values for the z-score in experiment [2] and in experiment [3] were 0.531 and 0.036 (inactive), respectively.
For `C[C@@H]1CCC2C(=O)N(Cc3ccccc3)C[C@@H](O)CN2[C@H]1c1ccc(Br)cc1` (some centres undefined), the composite z-score in experiment [1] is 1 (inactive); with XIP peptide (Xip251-270), 0.689. The z-score in experiment [2] is 0.787; in experiment [3], -3.92 (inactive).
